# Measured values: PubChem BioAssay (NCATS)
# Inconclusive results are not listed. A number with no mark means an inactive call. Calls follow the shape of the full dose curve.
# Experiment: Cell Viability - SK-N-SH (AID 435);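 also: compound exposure lasted 40 h at 37 °C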
# Conditions: SK-N-SH neuroblastoma cell viability qHTS
# Excerpt: NIH Chemical Genomics Center [NCGC]
# NIH Molecular Libraries Screening Centers Network [MLSCN]
# National Institutes of Environmental Health Sciences [NIEHS]
# National Toxicology Program [NTP]
# We have developed a 1536-well cell-based assay for quantitative high throughput screening (qHTS) against a number of cell lines to determine in vitro cytotoxicity of small molecules. This particular assay uses the SK-N-SH cell line which is derived from human neuroblastoma.
# NCGC Assay Protocol Summary:
# The CellTiter-Glo luminescent cell viability assay (Promega) is a homogeneous method to measure the number of viable cells in culture. The end point readout of this assay is based on quantitation of intracellular ATP, an indicator of metabolic activity, using the luciferase reaction. Luciferase catalyzes the oxidation of beetle Luciferin to oxyluciferin and light in the presence of ATP. The luminescent signal is proportional to amount of ATP present.
# Using the CellTiter-Glo luminescent cell viability assay, the amount of cellular ATP was measured in the SK-N-SH cell line with complete culture medium following compound treatment for 40 hours. The assay was performed in opaque white Kalypsys 1536-well plates. In the screen, tamoxifen and doxorubicin were used as positive controls. Library compounds were measured for their ability to cause acute toxicity in the cell line, as reflected by a decrease in intracellular ATP levels, in a concentration-dependent manner. Data were normalized to the controls for basal activity (DMSO only) and 100% inhibition (100 uM tamoxifen). AC50 values were determined from concentration-response data modeled with the standard Hill equation.
# qHTS protocol fo CellTiter Glo SK-N-SH cellular assay
# [Step] [Parameter] [Value] [Description]
# 1. Reagent; 5 uL; 1500 SK-N-SH cells/well
# 2. Time; 5 hr; 37 °C incubation
# 4. Controls; 23 nL; Tamoxifen 0.34 uM to 100 uM & Doxorubicin 0.02 nM to 100 uM
# 5. Time; 40 hr; 37 °C incubation
# 6. Reagent; 5 uL; CellTiter Glo reagent
# 7. Time; 20 min; Room Temperature
# 8. Detection; Luminescence; Viewlux plate reader
# Keywords: cell viability, cytotoxicity, SK-N-SH cell line, luminescence, NTPHTS, NTPHTS_NCGC, NIEHS, EPA, DSSTox, MLSMR, MLSCN, NIH Roadmap, qHTS, NCGC
# Potency is read from the fitted curve at half-maximal effect.
row,Structure (SMILES),Potency [µM]
1,CC(=O)Nc1ccc(C)cc1,> 92
2,Fc1ccccc1,> 92
3,O=Nc1ccc(NO)cc1,> 92
4,CCCCC(CC)COCC1CO1 (stereo not given),> 92
5,CCOC(=O)OCC,> 92
6,Cc1ccc2ccccc2c1[N+](=O)[O-],> 92
7,C=C(C)C(=O)OCC(C)C,> 92
8,CCC1CO1 (stereo not given),> 92
9,CCC(O)C(C)(C)C (stereo not given),> 92
10,O=C(O)c1ccccc1C(=O)O,> 92
11,NC(=O)NC(N)=O,> 92
12,CC(O)COC(C)(C)C (stereo not given),> 92
13,CCCCCCCCN,> 92
14,O=C(O)c1ccc(Cl)cc1Cl,> 92
15,Cc1cc(C)cc(N)c1,> 92
16,CCCCCCC=O,> 92
17,C[C@@H]1CC2(OC[C@]3(C)O[C@H]23)O[C@H]2C[C@@]3(C)[C@@H]4CC[C@H]5C(C)(C)C(O[C@@H]6OC[C@@H](O)[C@H](O)[C@H]6O)CC[C@@]56C[C@@]46CC[C@]3(C)[C@@H]12 (stereo not given in full),> 92
18,CC1CCCO1 (stereo not given),> 92
19,CN(C)CCCNCCCN,> 92
20,CC(C)N(C)C,> 92

row,Structure (SMILES),Potency [µM]
1,O=C(O[C@@H](C(=O)O)[C@@H](OC(=O)c1ccccc1)C(=O)O)c1ccccc1,> 92
2,Cc1cc(C(=O)O)ccc1[N+](=O)[O-],> 92
3,Clc1cc(Cl)cc(Cl)c1,> 92
4,CC(C)c1ccccc1,> 92
5,CCOC(=O)C(C)C(C)=O (stereo not given),> 92
6,COc1ccccc1[N+](=O)[O-],> 92
7,N#CCc1ccccc1[N+](=O)[O-],> 92
8,CCNc1ccccc1,> 92
9,O=C(O)c1ccccc1Cl,> 92
10,CCCOCC(C)O (stereo not given),> 92
11,CC(C)=CCC/C(C)=C/C=O,> 92
12,C=C(C)C(N)=O,> 92
13,Cc1ccccc1Br,> 92
14,CC(C=O)Cc1ccc(C(C)(C)C)cc1 (stereo not given),> 92
15,Cc1cccc(C)c1[N+](=O)[O-],> 92
16,CCC(C)(C)C,> 92
17,Cc1ccc(C)c([N+](=O)[O-])c1,> 92
18,FC(F)(F)c1cccc(Cl)c1,> 92
19,C=CCCCCCCC=C,> 92
20,CCOCCOCC,> 92
